# Sampled rows, rich in hits. Any-hit rate of the full collection: about 2.9%.
# Shn3 inh set2 = Schnurri-3 reporter inhibition in Clone20 osteoblasts | 360,000 tested, 0.52% active | Clone20 osteoblast Shn3 3'UTR firefly luciferase, 24 h | inhibition, % at 12.5 µM;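 active means mean inhibition of at least 75% with every replicate also reaching 75%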;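 further: 0% = median of neutral control wells and 100% = pilot-screen positive control compound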
# LMP1 NFkB inh = Epstein-Barr LMP1 NF-kappaB reporter inhibition; LMP1-induced NF-kappaB luciferase reporter cells, luminescence; inhibition, % at 12.5 µM; 350,000 tested, 0.69% active; in the data active means inhibition above about 41%;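 further: 0% = neutral control wells and 100% = reference inhibitor control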
# CF NFkB block = cystic fibrosis NF-kB activation inhibition; KKLEB NF-kB-GFP reporter, PAF-induced, GFP fluorescence overnight; AID 588850; inhibition, % at 5 µM; 360,000 tested, 0.86% active;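 active means at least 50% inhibition at 5 µM, scaled per plate between neutral and stimulator controls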;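 further: PAF is a Pseudomonas aeruginosa culture filtrate used as stimulus; plate controls were PAF-stimulated DMSO wells for no effect and unstimulated DMSO wells for full effect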
# KKLEB tox = CF airway cell cytotoxicity counter-screen; KKLEB CF airway cells viability, ATPlite luminescence, overnight; hits give low values; cells stimulated with P. aeruginosa culture filtrate; activity change (cytotoxicity), % at 5 µM; 360,000 tested, 0.36% active; AID 602141;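 active means corrected activity change at or below -50% at 5 µM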
# HIF-2a inh = HIF-2a inhibition. AID 624352. inhibition, % at 18.8 µM. 360,000 tested, 0.72% active. 786-0 RCC cells HIF-2a reporter, luciferase luminescence, overnight;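 active means inhibition of the luminescence signal of 40% or more relative to plate controls, in a single-dose primary screen at 18.75 µM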
# Peg3 prom inh-1 = Peg3 promoter activity inhibition; inhibition, % at 20 µM; 360,000 tested, 1.7% active; HeLa PEG-Prom luciferase reporter, luminescence, overnight;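 active means inhibition of at least 50% at 20 µM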
# Peg3 prom inh-2 = confirmation of Peg3 promoter inhibitors; shares compounds with Peg3 prom inh-1; HeLa PEG-Prom luciferase reporter, luminescence, overnight; inhibition, % at 20 µM; 1,300 tested, 84% active;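 active means at 20 µM dose, 40% or more inhibition averaged across four replicates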
# An asterisk follows results filed as active; ? = inconclusive; · = no result shown; ! = not active in a repeat.
SMILES,Shn3 inh set2,LMP1 NFkB inh,CF NFkB block,KKLEB tox,HIF-2a inh,Peg3 prom inh-1,Peg3 prom inh-2
CCN(CC)CCNc1cccc2sc3ccccc3c(=O)c12,-18.0,-7.2,-12.6,-8.7,4.9,100.8*,68.2*
CC(=O)/C=C1\SC(CC(=O)O)C(=O)N1c1ccccc1 (stereo unspecified),2.5,3.2,12.4,-8.4,9.2,-9.9,·
O=C(c1ccco1)N1CCN(c2ncnc3c2[nH]c2ccc(Br)cc23)CC1,27.0,30.3,-42.5,2.6,15.9,73.3*,84.9*
O=C(CN1CCOCC1)N/N=C/c1c(O)ccc2ccccc12,84.6,13.4,15.2,0.6,-11.1,15.7,·
CC(=O)Nc1ccc(S(=O)(=O)N2CCN(c3cc4c(cc3[N+](=O)[O-])n(C)c(=O)n4C)CC2)cc1,23.2,8.0,-28.5,10.6,-13.6,7.2,·
COc1ccc(OC)c(-c2cc(C(=O)N3CCN(c4ncccn4)CC3)c3ccccc3n2)c1,12.5,2.1,-3.6,-3.6,11.4,54.5*,52.1*
CCOc1ccc(C(=O)OCCN(CC)CC)cc1,-19.7,6.8,-13.2,-1.7,16.8,5.5,·
Cc1cc(N2CCN(C(C(=O)NC3CCCC3)c3ccc(-c4ccccc4)cc3)CC2)c2ccccc2n1 (stereo unspecified),·,·,·,·,-19.2,·,·
Nc1nonc1-n1nnc(C(=O)N/N=C/c2cc(Br)ccc2O)c1CNc1ccccc1,58.6,13.8,26.2,-31.7,2.8,55.7*,71.5*
CCOC(=O)c1cccc(Nc2nc(-c3cccnc3)nc3ccccc23)c1,24.9,12.4,12.0,-13.5,-8.4,63.2*,90.3*
COc1cc(C=NO)nc(-c2ccccn2)c1,93.0*,57.1*,18.0,-16.4,1.7,52.2*,64.6*
COc1ccc(C#Cc2c(-c3ccsc3)oc3ccc(N4CCOCC4)cc23)cc1,-4.8,0.1,20.0,-6.8,-149.9,-74.8,·
COc1ccc(-c2cc(C(=O)N(C)Cc3cccc(OC)c3OC)c3ccccc3n2)cc1OC,23.3,8.6,9.2,-14.4,-6.4,55.1*,56.2*
COc1cc(NC(=O)c2c(F)c(F)c(F)c(F)c2F)c(OC)cc1Cl,16.8,6.9,-14.0,13.8,24.4,69.5*,53.1*
Cc1cc(C)cc(NC(=O)Cn2c(=O)oc3cc(S(=O)(=O)N4CCC(C)CC4)ccc32)c1,28.7,-17.5,18.9,3.0,10.6,68.4*,43.8*
CS(=O)(=O)c1ccc(-c2sc3ccccc3c2C#CCCO)cc1,-8.8,-19.1,-4.2,3.0,-9.3,54.0*,60.0*
COc1ccc(/C=C2\SC(=S)N(CCC(=O)N(CCO)Cc3ccccc3)C2=O)cc1OC,9.3,4.7,23.3,-10.1,12.9,78.2*,14.4
Cc1cnc(NC(=O)c2ccc(OCC3CCCO3)cc2)s1 (stereo unspecified),26.3,47.1*,16.5,-42.3,19.1,52.9*,10.7
CC1=CC(C)(C)N(C(=O)CCl)c2cc(C)ccc21,19.2,0.2,-12.3,5.8,-1.0,-5.6,·
COc1ccc2cc(-c3cc(C(=O)O)c4ccccc4n3)ccc2c1,65.8,66.0*,-2.4,-54.1*,35.0,30.4,·
Cc1cc(N/N=C/c2ccc(O)cc2)c2cccc(C)c2n1,-0.1,5.5,-152.5,7.9,11.4,110.1*,·
CCOc1ccc(Nc2c3ccccc3nc3ccccc23)cc1,62.7,7.2,-41.0,-8.6,35.1,84.6*,84.6*
Cc1ccc(C(=O)c2no[n+]([O-])c2C(=O)c2ccc(C)cc2)cc1,20.4,1.2,99.5*,-76.2*,-40.0,107.3*,99.8*
COc1ccc2c(c1)c(C(=O)O)c(C)n2-c1ccccc1,-3.6,1.8,0.9,-1.2,4.3,5.8,·
CCn1cc(C(=O)NCc2ccco2)c(=O)c2cc(S(=O)(=O)N3CC(C)CC(C)C3)ccc21 (stereo unspecified),85.0*,11.6,-1.2,6.3,30.2,58.2*,60.8*
SMILES,Shn3 inh set2,LMP1 NFkB inh,CF NFkB block,KKLEB tox,HIF-2a inh,Peg3 prom inh-1,Peg3 prom inh-2
NC(Cc1ccc(F)cc1)c1csc(Nc2cc(Oc3ccccc3)ncn2)n1 (stereo unspecified),-22.6,·,-6.9,-11.6,6.4,79.2*,82.8*
O=C(Nc1ccc2oc(-c3ccncc3)nc2c1)c1ccc([N+](=O)[O-])o1,?,-20.7,48.5,-19.9,6.2,102.0*,97.7*
Clc1ccccc1/C=C/c1nc(-c2ccccn2)no1,·,72.9*,5.9,-38.0,63.1*,61.3*,46.8*
Cc1nnc(C)n1/N=C/c1cc2ccccc2nc1Cl,7.1,-9.6,-16.1,1.0,15.1,78.3*,·
COc1ccc(-c2ccc3[nH]c4c(c3c2)CCN2C[C@@H]([C@H](C)O)[C@@H](N(C)C(=O)Nc3cc(Cl)cc(Cl)c3)C[C@@H]42)cc1,20.3,3.1,0.6,1.4,9.5,63.6*,60.9*
CCn1cc(C(=O)NCc2ccco2)c(=O)c2cc(S(=O)(=O)N3CCC(C)CC3)ccc21,22.2,8.7,-15.7,-4.6,28.8,18.1,·
CC(=O)c1sc2c(c1OC(=O)c1ccc(Cl)cc1)c(=O)n(-c1ccccc1)c(=S)n2-c1ccccc1,10.8,-1.4,23.7,14.9,-10.0,39.1,·
COc1ccc2c(c1)C=C(CN1CCC(CO)(CCc3ccccc3)CC1)CO2,44.4,-5.0,23.6,-9.3,9.7,15.2,·
CCC(C)Sc1cccc(-c2nc3ccc(Cl)cn3c2NCc2ccccc2)c1 (stereo unspecified),24.6,-5.1,10.3,-2.0,-124.2,-34.0,·
CNc1ncc(C(=O)c2ccc(Br)cc2)s1,-63.2,-24.9,19.2,0.6,-217.1,-277.0,·
CCCCCCOC(=O)/C=C/c1c(C)[nH]c(=O)[nH]c1=O,25.3,12.5,6.8,-14.3,7.4,39.5,·
COCCCNCCCOc1ccc(Cl)cc1C(C)(C)C,17.9,2.9,3.5,-1.9,-1.3,61.8*,39.5
COC(=O)c1ccc(Nc2cc(C)nc3ccc(C)cc23)cc1,7.5,0.8,-9.0,-7.3,18.8,55.5*,89.4*
COc1ccc(CC(N)c2csc(Nc3ccccn3)n2)cc1 (stereo unspecified),17.4,·,-1.7,-12.7,-38.4,-32.8,·
Cc1ccc(C(=O)Nc2ccc3c(c2)OCCO3)c(Cl)c1,8.7,46.6*,-1.4,-49.1,36.0,38.3,·
CCOc1cccc2cc(C(=O)N3CCOCC3)c(=O)oc12,14.2,-0.6,2.2,0.6,-0.6,-12.4,·
COc1ccccc1/C=N/Nc1cc(C)nc2ccc(C)cc12,-94.8,-3.4,-15.1,6.9,-77.5,-45.5,·
Cc1ccc(S(=O)(=O)Nc2ccc(Oc3cccnc3)nc2)cc1,20.0,12.7,0.0,-10.9,15.2,8.8,·
O=C1/C(=C/c2ccc([N+](=O)[O-])cc2)C=C(c2ccccc2)N1c1ccccc1,-1.3,-8.5,-18.3,-1.7,-57.0,15.3,·
COc1ccc(/C(N)=N/OC(=O)Cc2ccc(OC)c(OC)c2)cc1,63.3,9.2,-5.6,0.9,-11.9,-10.2,·

# Source: PubChem
